Reference: PubChem BioAssay AID1745847 (National Center for Advancing Translational Sciences (NCATS), 2022)
Where “and” joins values, the source holds several entries; their conditions need not be identical. Identical values can stand only once. Out of some 2,100 compounds screened, about 670 (32%) were called active. Roughly 50% stayed inconclusive and do not appear here. The list shows a part of the results. Values without a mark were called inactive. Calls come from the whole dose curve; as a rule, active = well fitted inhibition curve with a large enough effect; inconclusive = small, poorly fitted or top-dose-only effect; inactive = no such curve, though single readings can be large or run the other way.
% is set by controls: 0 for no effect and ±100 for the full control effect; potency is the fitted concentration of half-maximal effect.

Test: CMV-Luciferase Counterscreen for Inhibitors of ATXN expression; note: nearly all actives have a fitted effect of over 55% in size
Details: HEK-293 CMV-luciferase reporter, luminescence, 24 h; series mostly up to 57.5 µM
In the case of Cc1onc(-c2c(Cl)cccc2Cl)c1C(=O)N/N=C(\N)COc1ccc(Cl)cc1, the Potency is reported as 3.55 µM (active).
For O=C(N/N=C(\c1ccccc1)c1ccccn1)c1ccccc1Cl, the Potency was 3.98 µM (active).
In the case of COc1ccc(/C(N)=N/OC(=O)N2CCOCC2)cc1, the activity change, negative = inhibition is reported as 20.7% [at 11.4 µM].
In the case of CCOC(=O)c1c(NC(=O)COC(=O)c2ccccc2NC)sc(C(=O)N(C)C)c1C, the activity change, negative = inhibition is reported as -21.4% [at 11.4 µM].
For O=C(Cc1ccccc1)N/N=C/c1cc(Br)cc(Br)c1O, the Potency was 2.51 µM (active).
For Cc1cc2c(N=O)c(NO)ccc2[nH]1, the Potency was 10 µM (active).
For C[n+]1c2cc(N)ccc2cc2ccc(N)cc21, the Potency was 8.91 µM (active) and 3.55 µM (active).
For CN(C)CCCNc1nc2cc(-c3cccc(Cl)c3)sc2c(=O)n1C, the Potency was “inactive”.
For COC1=CC(=O)C=C(OC)C1(O)CC(C)=O, the Potency was “inactive”.
In the case of Cc1ccc(NC(=O)CCC(=O)c2cc(C)sc2C)nc1, the Potency is reported as “inactive”.
For Cc1cc(C)n(-c2nc(Nc3ccccc3C(F)(F)F)nc(-n3nc(C)cc3C)n2)n1, the Potency was 1.78 µM (active).
With CCc1nc2ccc(C(=O)Nc3cc(-c4ccccc4)ccc3OC)cn2c1N(CC)CC(=O)N(C)C the Potency was 31.6 µM (active).
Work on CCOC(=O)c1c(NC(=O)COC(=O)CNC(=O)c2ccco2)sc(C)c1C yielded an activity change, negative = inhibition of 24.5% [at 11.4 µM].
With CCc1nc2ccccc2c(C(=O)OCC(=O)Nc2cccc(S(=O)(=O)NC3=NCCCCC3)c2)c1C the Potency was 14.1 µM (active).
With Cc1ccnn1CC(=O)N/N=C/c1ccc([N+](=O)[O-])s1 the Potency was 15.8 µM (active).
With Cc1ccc(N=Nc2ccc(O)c3ncccc23)cc1 the Potency was 3.55 µM (active).
Work on OC(c1ccccc1)(c1nc(-c2ccc3ccccc3c2)cs1)C(F)(F)F (configuration not stated) yielded an activity change, negative = inhibition of 26.4% [at 11.4 µM].
For O=C(N/N=C/c1sc(N2CCOCC2)nc1-c1ccccc1)c1ccccc1O, the Potency was 12.6 µM (active).
With O=C(NNC(=O)C12CC3CC(CC(C3)C1)C2)c1ccccn1 the Potency was 8.91 µM (active).
With Cc1ccc(NC(=O)/C=C/c2ccc(S(=O)(=O)N3CCOCC3)cc2)cc1S(=O)(=O)N(C)C the Potency was 2.51 µM (active).
For COc1ccccc1CNc1nc(NCc2cccc(OC)c2OC)c2sccc2n1, the Potency was 17.8 µM (active).
With O=S(=O)(Cc1cc(NCc2ccccc2)nc(-c2ccccn2)n1)c1ccccc1 the Potency was “inactive”.
With CCCCC(=O)N(C)c1c(CC)nc2c(OCc3ccc(Cl)cc3Cl)cccn12 the Potency was 3.55 µM (active).
In the case of Clc1ccc2c(NCc3ccccc3)ccnc2c1, the Potency is reported as 8.91 µM (active).
With CCC(=O)OC1(C(C)=O)CCC2C3CCC4=CC(=O)CCC4(C)C3CCC21C (configuration not stated) the Potency was “inactive”.
With COc1ccc(/C(C)=N/NC(=O)c2cccc(S(=O)(=O)N3CCCC3)c2)c(O)c1 the Potency was 3.98 µM (active).
With O=C(CN1CCOCC1)N/N=C/c1c(O)ccc2ccccc12 the Potency was 8.91 µM (active).
With Cc1cc(C)c(S(=O)(=O)/N=C2\C=C(Nc3ccc(C(=O)O)cc3)C(=O)c3ccccc32)c(C)c1 the Potency was 1.58 µM (active).
In the case of COc1ccccc1/C=C\C(=O)NCC(=O)N/N=C/c1cccc(OC)c1O, the Potency is reported as 12.6 µM (active).
For Cn1c(CO)cnc1S(=O)(=O)Cc1ccc([N+](=O)[O-])cc1, the Potency was “inactive”.
For Cc1ccc(-c2cn(-c3ccc(OC(F)F)cc3)c3[n+]2CCCCC3)cc1, the Potency was 12.6 µM (active).
For CN(Cc1ccccc1)C(=O)c1ccc(NC(=O)C2CCN(C(=O)OC(C)(C)C)CC2)cc1, the Potency was 7.08 µM (active).
For O=C(CCc1ccccc1)N/N=C/c1cc(Br)ccc1O, the Potency was 0.891 µM (active).
For Cc1ccc(OCC(=O)c2cc(C)n(Cc3cccs3)c2C)c([N+](=O)[O-])n1, the Potency was 3.98 µM (active).
For COc1ccc(-c2csc(NC(=O)c3ccc(OCC(=O)N4CCOCC4)c(OC)c3)n2)cc1OC, the Potency was 14.1 µM (active).
In the case of CCc1ccc(CNC(=O)C2CCN(c3nnc(C)c4c(C)n(-c5ccc(C)cc5)nc34)CC2)cc1, the Potency is reported as “inactive”.
For CCN(CC)c1ccc(/C=N/NC(=O)CNC(=O)C2COc3ccccc3O2)c(O)c1 (configuration not stated), the Potency was 0.398 µM (active).
In the case of CC(=O)Nc1ccc(N(CC(O)Cn2c3ccccc3c3ccccc32)S(=O)(=O)c2ccc(C)cc2)cc1 (configuration not stated), the Potency is reported as 20 µM (active).
With O=C(c1ccoc1)N1CCN(c2cc(-c3ccccc3)nc3cc(-c4ccccc4)nn23)CC1 the Potency was 10 µM (active).
In the case of CCCC(=O)NC(c1ccc(C)cc1)c1ccc2cccnc2c1O (configuration not stated), the Potency is reported as 2 µM (active).
With O=C1C=C(NCCc2cc(Br)c(O)c(Br)c2)C(=O)c2ncccc21 the Potency was 8.91 µM (active).
In the case of COc1cc(NC(=O)c2cc(-c3ccccc3)nc3c2cnn3C(C)C)cc(OC)c1OC, the Potency is reported as 3.16 µM (active).
With Cc1ccc(-c2cc(C(=O)N/N=C/c3ccccc3O)n[nH]2)o1 the Potency was 15.8 µM (active).
O=c1c(O)c(-c2ccccc2)oc2ccccc12 gave an activity change, negative = inhibition of -28.6% [at 11.4 µM].
Cc1ccc(C)n1-c1ccc(C(=O)N2CCC(C(N)=O)CC2)cc1 showed an activity change, negative = inhibition of 4.95% [at 11.4 µM].
With Cn1c(CCc2nc3ccccc3[nH]2)nnc1SCC#N the Potency was “inactive”.
With CN(C)c1ccc(NC(=O)Nc2nc(C(N)C3CCCCC3)cs2)cc1 (configuration not stated) the Potency was “inactive”.
With O=C(Nc1nc(-c2ccccn2)cs1)c1ccccc1-n1cnnn1 the Potency was 3.55 µM (active).
In the case of CC[C@H]1CN2CCc3cc(OC)c(OC)cc3C2C[C@@H]1C[C@H]1NCCc2cc(OC)c(OC)cc21 (some centres not stated), the Potency is reported as 1.12 µM (active).
COc1ccc(C)cc1Nc1nc(N)c2cc(OC)c(OC)cc2n1 gave an activity change, negative = inhibition of -12.3% [at 11.4 µM].
In the case of O=C(NCc1ccco1)c1nc2c(nnn2Cc2ccccc2Cl)c(=O)[nH]1, the Potency is reported as 1.58 µM (active).
For CCC(CC)C(=O)c1c[nH]c(C(=O)NCc2ccccn2)c1, the Potency was “inactive”.
For COc1ccc(C(=O)NCC(=O)N/N=C/c2ccc([N+](=O)[O-])s2)cc1OC, the Potency was 12.6 µM (active).
In the case of COc1ccc(/C=C/C(=O)Nc2ccc(C)c(S(=O)(=O)N3CCOCC3)c2)cc1, the Potency is reported as 10 µM (active).
In the case of Cc1cccc(OCC(=O)Nc2ccc3c(c2)nc(CCN2CCN(c4ccccn4)CC2)n3C)c1, the Potency is reported as 14.1 µM (active).
In the case of CN(C)c1ccc(C(=O)N/N=C/c2cc(Br)cc(Br)c2O)cc1, the Potency is reported as 3.16 µM (active).
With Cc1ccc(C(NC(=O)C2CCN(Cc3ccc(Cl)c(Cl)c3)CC2)c2ccccn2)cc1 (configuration not stated) the Potency was 28.2 µM (active).
With Cc1ccc(/C=C2\SC(=S)N(CCCC(=O)NC3CCCC3)C2=O)cc1 the Potency was 2.51 µM (active).
With Cc1onc(-c2c(F)cccc2Cl)c1C(=O)Nc1nnc(C(F)(F)F)s1 the Potency was 1.41 µM (active).
With COc1ccc(-n2nc(C(=O)NCC(=O)Nc3cccc(Cl)c3)c3ccccc3c2=O)cc1OC the Potency was “inactive”.
In the case of Cc1ccc(OCC(=O)N2CCN(c3nnc(-c4ccc(C)cc4)c4ccccc34)CC2)cc1, the Potency is reported as 2.24 µM (active).
With CCOC(=O)Oc1c(OC)cc(C(=O)O[C@@H]2C[C@@H]3CN4CCc5c([nH]c6cc(OC)ccc56)[C@H]4C[C@@H]3[C@H](C(=O)OC)[C@H]2OC)cc1OC the Potency was 28.2 µM (active).
With O=c1cc(Nc2ccc3c(c2)OCCO3)[nH]c(=O)n1-c1ccc(Br)cc1 the Potency was “inactive”.
With O=C(Nc1cnn(C23CC4CC(CC(C4)C2)C3)c1)c1cnn2c(C(F)(F)F)cc(-c3ccco3)nc12 the Potency was 15.8 µM (active).
CO[C@@]12[C@@H]3N[C@@H]3CN1C1=C(C(=O)C(N)=C(C)C1=O)[C@@H]2COC(N)=O showed an activity change, negative = inhibition of 10.2% [at 11.4 µM].
For CCn1cc(C(=O)NCc2cccc(F)c2)c(=O)c2cc(F)c(N3CCN(C(=O)c4ccco4)CC3)cc21, the Potency was 15.8 µM (active).
In the case of CC(C)(C)S(=O)(=O)/C(C#N)=N/Nc1ccc(Cl)cc1, the Potency is reported as 7.94 µM (active).
In the case of COc1ccc(CC(=O)Nc2nc(-c3ccc(OC)c(OC)c3)cs2)cc1OC, the Potency is reported as 3.55 µM (active).
For CC(=O)c1ccc(NC(=O)COC(=O)c2c3c(nc4ccccc24)/C(=C\c2cccs2)CCC3)cc1, the Potency was 17.8 µM (active).
In the case of O=C(N/N=C\c1c(O)ccc2ccccc12)c1ccc(Cn2cccn2)o1, the Potency is reported as 0.891 µM (active).
For CC(=O)Oc1c(Br)cc(N(C(C)=O)S(=O)(=O)c2ccccc2)c2ccccc12, the Potency was 15.8 µM (active).
For COc1cccc(CN(C)C(=O)CNC(=O)c2ccc(-c3ccccc3)cc2)c1OC, the Potency was 5.01 µM (active).
With O=C(Nc1ccc(Cl)c(Cl)c1)c1cccc(S(=O)(=O)NCc2cccnc2)c1 the Potency was 1.58 µM (active).
In the case of CCN(CC)CCNc1ccc(CO)c2sc3ccccc3c(=O)c12, the Potency is reported as 17.8 µM (active).
For CCCCCc1ccc(OCCCC[n+]2cccc(C)c2)c(CCCCC)c1, the Potency was 4.47 µM (active).
For Cc1cc(C)c(C(=O)/C=C/c2ccc(C(C)C)cc2)c(=O)[nH]1, the Potency was 8.91 µM (active).
In the case of CCOC(=O)c1ccc(/C=C2/C=C(c3ccccc3)N(c3ccc(Cl)c(C(=O)O)c3)C2=O)cc1, the Potency is reported as 12.6 µM (active).
With COc1cc(C)c(C(=O)CC(=O)c2c(C)cc(OC)cc2C)c(C)c1 the activity change, negative = inhibition was -13.8% [at 11.4 µM].
In the case of COc1ccc(N2CCN(c3ccnc4cc(Cl)ccc34)CC2)cc1, the Potency is reported as 3.98 µM (active).
With O=[N+]([O-])c1cc(O)c2ncccc2c1 the Potency was 3.16 µM (active).
With O=C(CCCOc1ccc(Cl)cc1Cl)N/N=C/c1ccccc1O the Potency was 2.51 µM (active).
For Cc1ccc(NC(=O)COc2ccc(/C=C3/SC(=Nc4ccccc4)N(Cc4cccnc4)C3=O)cc2)cc1, the Potency was “inactive”.
With O=C(Nc1nccs1)c1cccc(N2C(=O)c3cccc4c([N+](=O)[O-])ccc(c34)C2=O)c1 the Potency was “inactive”.
For CC1CCCN(S(=O)(=O)c2ccc(C(=O)Nc3nnc(-c4ccccc4Cl)o3)cc2)C1 (configuration not stated), the Potency was 1.26 µM (active).
With O=C1N/C(=N/N=C/c2ccccc2O)SC1Cc1ccc(F)cc1 (configuration not stated) the Potency was 12.6 µM (active).
For CCC1=C(OC(=O)N(CC)CC)N2C(=O)OC(=NCCc3c[nH]c4ccccc34)[C@]2(Cc2ccccc2)[C@H]2C1=CC[C@H]1C(=O)N(c3ccccc3)C(=O)[C@H]12, the Potency was “inactive”.
With CCC1(O)C(=O)OCc2c1cc1n(c2=O)Cc2cc3cc(O)ccc3nc2-1 (configuration not stated) the Potency was 0.891 µM (active).
In the case of Cc1ccc(NC(=O)CSc2ccc(Br)cc2)cc1S(=O)(=O)N1CCOCC1, the Potency is reported as 22.4 µM (active).
CCOC(=O)/C=C/C(=O)Nc1ccc(Oc2ccccc2)cc1 gave an activity change, negative = inhibition of -6.32% [at 11.4 µM].
With COc1ccc(-c2cnc3c(NC=O)cc(-c4ccccc4OC)cn23)cc1OC the Potency was “inactive”.
For COc1cc(-c2cc3nc(NCc4cccc(Cl)c4)ccn3n2)cc(OC)c1OC, the Potency was 3.55 µM (active).
In the case of COC(=O)c1ccc(Oc2nc(NC(C)C)nc(N(C)C)n2)cc1, the activity change, negative = inhibition is reported as -22.6% [at 11.4 µM].
